Assay results as given in PubChem BioAssay (EPA / NIEHS).
Inconclusive results are not listed. The source made the active and inactive calls. How the source made its calls, unless noted: active means hit-call score of the fitted dose curve at least 0.9, where 1 is the maximum; inconclusive means response in the unintended direction; inactive means score below 0.9.

Assays:
[1] = target: T1, Thyroid hormone receptor alpha (Rattus norvegicus) + Thyroid hormone receptor beta (Rattus norvegicus) (UniProt P18113+P63059); assay: TOX21_TR_LUC_GH3_Agonist_Followup: Tox21 GH3 Thyroid Hormone Receptor Agonism Luciferase Follow-Up Assay (AID 2283939)
Summary of the method: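 Rat GH3 cells (1,500/well) in serum-free assay medium, treated with 15-point series, 92 uM to 5 nM final, for 24 h at 37C. Luciferase via ONE-Glo luminescence; gain of signal fitted against DMSO, T3 positive control.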

THRA (gene 7067) [2] = target: THRA (gene 7067) (UniProt P10827); assay: TOX21_TRA_COA_Agonist_Followup_ratio: Tox21 Thyroid Hormone Receptor alpha Agonism through Coactivator Recruitment Follow-Up Assay, Ratio (AID 2283948; active means hit-call score of the fitted dose curve at least 0.9, where 1 is the maximum; inactive means score below 0.9)
Summary of the method: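 Read-out is the 520/495 nm emission ratio (ex 340 nm), scaled between DMSO-only wells as 0% and T3 wells as 100%. It reflects fluorescein-SRC-2 peptide recruitment to GST-TRα LBD detected via terbium anti-GST antibody.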

THRB (gene 7068) [3] = target: THRB (gene 7068) (UniProt P10828); assay: TOX21_TRB_COA_Agonist_Followup_ratio: Tox21 Thyroid Hormone Receptor beta Agonism through Coactivator Recruitment Follow-Up Assay, Ratio (AID 2283963; active means hit-call score of the fitted dose curve at least 0.9, where 1 is the maximum; inactive means score below 0.9)
Summary of the method: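 Signal is the 520/495 nm emission ratio (excitation 340 nm), scaled between DMSO-only wells as 0% and T3 wells as 100%. It reflects fluorescein-labeled SRC-2 peptide recruitment to GST-TRβ ligand-binding domain detected via terbium anti-GST antibody.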

[4] = target: Retinoic acid receptor RXR-alpha (Homo sapiens) (UniProt P19793); assay: TOX21_TR_RXR_BLA_Agonist_Followup_ratio: Tox21 Thyroid Hormone Receptor beta Retinoid X Receptor alpha (RXRa) Agonism Beta-lactamase (BLA) Follow-Up Assay, Ratio (AID 2283968)
Summary of the method: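 This follow-up tests whether responses seen in the TR GH3 luciferase agonist screen are specific, using a GAL4-driven beta-lactamase reporter for RXRa in HEK293T cells. Compound exposure lasts 16 h; signal is the cleaved/uncleaved substrate ratio.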

[5] = TOX21_TR_RXR_BLA_Agonist_Followup_viability: Viability Assessment in the Tox21 Thyroid Hormone Receptor beta Retinoid X Receptor alpha (RXRa) Agonism Beta-lactamase (BLA) Follow-Up Assay (AID 2283970)
Summary of the method: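 In qHTS format, RXRa-bla HEK293T cells (2,500/well) received compound for 16h. ATP content was then measured with CellTiter-Glo, and responses were fitted bidirectionally relative to DMSO controls.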

PGR (gene 5241) [6] = target: PGR (gene 5241) (UniProt P06401); assay: TOX21_PR_BLA_Followup_Antagonist_ratio: Tox21 HEK293 Progesterone Receptor (PR) Antagonism Beta-lactamase Follow-Up Assay, Ratio (AID 2283934);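 further: PR-UAS-bla HEK293T cells stimulated with 1 nM R5020 agonist for 16 hr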
Summary of the method: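 Antagonist mode used 1 nM R5020 (final) as agonist on a beta-lactamase reporter line in HEK293T cells. Activity was taken from the substrate cleavage ratio after 16 hr exposure.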

[7] = TOX21_PR_BLA_Followup_Agonist_viability: Viability Assessment in the Tox21 HEK293 Progesterone Receptor (PR) Agonism Beta-lactamase Follow-Up Assay (AID 2283935);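 further: signal loss means lower viability so actives are cytotoxic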
Summary of the method: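 Multiplexed viability counter-screen: ATP-coupled luciferase signal measured after 30 min at room temperature, following 16 hr compound treatment of PR-UAS-bla HEK293T cells grown in charcoal-stripped serum.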

[8] = TOX21_PR_BLA_Followup_Antagonist_viability: Viability Assessment in the Tox21 HEK293 Progesterone Receptor (PR) Antagonism Beta-lactamase Follow-Up Assay (AID 2283936);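 further: hits lower the luminescence signal meaning cytotoxicity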
Summary of the method: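 PR-UAS-bla HEK293T cells (3,000/well, 2% charcoal-stripped FBS) given compound plus R5020 agonist, 16 h at 37C. CellTiter-Glo added after bla read, 30 min at room temperature; luminescence loss indicates cytotoxicity.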

PGR (gene 5241) [9] = target: PGR (gene 5241) (UniProt P06401); assay: TOX21_PR_LUC_Followup_Antagonist: Tox21 HEK293 Progesterone Receptor (PR) Antagonism Luciferase Follow-Up Assay (AID 2283938);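 further: curve fitted upward as signal gain over DMSO baseline despite antagonist label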
Summary of the method: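 HEK293-PR-A-luc cells were precultured 5 days in medium with 10% charcoal-stripped FBS, seeded 3,000/well, then exposed to compounds in DMSO for 16 h at 37C. Luciferase was read by ONE-Glo luminescence after 30 min at room temperature.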

[10] = TOX21_PR_LUC_Followup_Antagonist_viability: Viability Assessment in the Tox21 HEK293 Progesterone Receptor (PR) Antagonism Luciferase Follow-Up Assay (AID 2283940)
Summary of the method: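 Cellular ATP, measured with luciferase-coupled CellTiter-Glo, served as the viability endpoint after HEK293-PR-A-luc cells were exposed to test compounds for 16 h at 37C.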

[11] = TOX21_PR_LUC_Followup_Agonist_viability: Viability Assessment in the Tox21 HEK293 Progesterone Receptor (PR) Agonism Luciferase Follow-Up Assay (AID 2283941);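 further: loss of signal means cytotoxicity so actives lower viability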
Summary of the method: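 Luminescent ATP quantitation (CellTiter-Glo) serves as the read-out; a drop flags cytotoxic compounds. Cells are HEK293-PR-A-luc grown in 10% charcoal-stripped FBS, plated 3,000/well, and exposed to compound for 16 h.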

PGR (gene 5241) [12] = target: PGR (gene 5241) (UniProt P06401); assay: TOX21_PR_BLA_Followup_Agonist_ratio: Tox21 HEK293 Progesterone Receptor (PR) Agonism Beta-lactamase Follow-Up Assay, Ratio (AID 2283933)
Summary of the method: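 Agonist-mode follow-up in HEK293T cells carrying a UAS-driven beta-lactamase reporter, grown in 2% charcoal-stripped serum. Compounds act for 16 hr; activity is the ch2/ch1 cleavage ratio, with same-well CellTiter-Glo viability run in parallel.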

PGR (gene 5241) [13] = target: PGR (gene 5241) (UniProt P06401); assay: TOX21_PR_LUC_Followup_Agonist: Tox21 HEK293 Progesterone Receptor (PR) Agonism Luciferase Follow-Up Assay (AID 2283937; active means hit-call score of the fitted dose curve at least 0.9, where 1 is the maximum; inactive means score below 0.9)
Summary of the method: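 Agonist mode: reporter cells carrying PR-A and luciferase are treated 16 h with test compounds at 37C. Luciferase induction is measured by luminescence and fitted upward against DMSO.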

[14] = CEETOX_H295R_ESTRONE_noMTC: CeeTox H295R High-throughput Steroidogenesis Assay for Estrone, maximum tolerated concentration (MTC) filtered results only (AID 2283921; active means hit-call score of the fitted dose curve at least 0.9, where 1 is the maximum; inactive means score below 0.9); conditions: actives raise or lower the signal
Summary of the method: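 H295R cells prestimulated 48 h with 10 uM forskolin, then exposed 48 h to chemical in 0.1% DMSO; medium estrone measured by HPLC-MS/MS after MTBE extraction and dansyl derivatization, fitted bidirectionally versus DMSO without MTT-based MTC filtering.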

[15] = target: T1, Thyroid hormone receptor alpha (Rattus norvegicus) + Thyroid hormone receptor beta (Rattus norvegicus); assay: TOX21_TR_LUC_GH3_Antagonist_Followup: Tox21 GH3 Thyroid Hormone Receptor Antagonism Luciferase Follow-Up Assay (AID 2283942)
Summary of the method: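 Antagonist mode: GH3 cells seeded 1,500/well, compounds at 15 concentrations (92 uM to 5nM final) plus T3 at 1.0 nM final, 24 h at 37C. Luciferase read with ONE-Glo after 30 min at room temperature.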

THRA (gene 7067) [16] = target: THRA (gene 7067) (UniProt P10827); assay: TOX21_TRA_COA_Antagonist_Followup_ratio: Tox21 Thyroid Hormone Receptor alpha Antagonism through Coactivator Recruitment Follow-Up Assay, Ratio (AID 2283953)
Summary of the method: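 This follow-up to the GH3 luciferase screen checks specificity in a cell-free format. It measures SRC-2 coactivator peptide binding to TRα LBD by TR-FRET and scores loss of ratio signal relative to DMSO.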

THRB (gene 7068) [17] = target: THRB (gene 7068) (UniProt P10828); assay: TOX21_TRB_BLA_Antagonist_Followup_ratio: Tox21 Thyroid Hormone Receptor beta Antagonism Beta-lactamase (BLA) Follow-Up Assay, Ratio (AID 2283958)
Summary of the method: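 In this antagonist-mode follow-up, a stably integrated GAL4-TRβ LBD fusion drives a UAS-beta-lactamase reporter in HEK293T cells. Loss of ratio signal relative to DMSO after 18 h treatment indicates activity; parallel CellTiter-Glo flags cytotoxicity.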

[18] = TOX21_TRB_BLA_Antagonist_Followup_viability: Viability Assessment in the Tox21 Thyroid Hormone Receptor beta Antagonism Beta-lactamase (BLA) Follow-Up Assay (AID 2283961)
Summary of the method: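 HEK293T cells stably expressing GAL4-DBD/human TRβ-LBD with UAS-bla reporter, 3,000 cells/well in phenol red-free DMEM, 2% charcoal-stripped FBS. Compounds at 11 concentrations in triplicate, 18 h at 37C/5% CO2; viability by CellTiter-Glo luminescence after 30 min at room temperature.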

THRB (gene 7068) [19] = target: THRB (gene 7068) (UniProt P10828); assay: TOX21_TRB_COA_Antagonist_Followup_ratio: Tox21 Thyroid Hormone Receptor beta Antagonism through Coactivator Recruitment Follow-Up Assay, Ratio (AID 2283967)
Summary of the method: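 Cell-free TR-FRET: GST-TRb LBD (5.0 nM) with fluorescein-SRC-2 peptide (200 nM) and Tb anti-GST antibody (2 nM), 0.10% BSA. 520:495 nm emission ratio normalized to DMSO (0%) and T3 (100%).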

[20] = target: Retinoic acid receptor RXR-alpha (Homo sapiens) (UniProt P19793); assay: TOX21_TR_RXR_BLA_Antagonist_Followup_ratio: Tox21 Thyroid Hormone Receptor beta Retinoid X Receptor alpha (RXRa) Antagonism Beta-lactamase (BLA) Follow-Up Assay, Ratio (AID 2283972)
Summary of the method: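 RXRa-UAS-bla HEK293T cells in phenol red-free DMEM with 2% charcoal-stripped FBS; compounds at 11 concentrations in triplicate, 16 h at 37C. LiveBLAzer FRET-B/CCF4-AM substrate 2 h at room temperature; read as 460:530 nm ratio versus DMSO.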

Measured: AC50

Chain of THRB (gene 7068) (P10828 whole entry, looked up, the tested form may be a part): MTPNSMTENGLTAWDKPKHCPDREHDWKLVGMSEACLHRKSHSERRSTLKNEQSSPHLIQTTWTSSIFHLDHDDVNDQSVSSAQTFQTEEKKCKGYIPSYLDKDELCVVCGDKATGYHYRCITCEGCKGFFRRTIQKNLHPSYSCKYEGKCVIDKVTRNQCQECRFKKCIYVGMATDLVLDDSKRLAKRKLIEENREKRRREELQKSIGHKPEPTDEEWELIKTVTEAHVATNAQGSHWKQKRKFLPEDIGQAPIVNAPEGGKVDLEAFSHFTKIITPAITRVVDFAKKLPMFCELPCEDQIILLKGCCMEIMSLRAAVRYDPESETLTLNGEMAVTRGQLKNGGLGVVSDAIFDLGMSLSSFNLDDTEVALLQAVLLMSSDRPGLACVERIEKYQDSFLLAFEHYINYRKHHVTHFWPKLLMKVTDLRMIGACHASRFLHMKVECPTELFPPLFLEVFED
Chain of THRA (gene 7067) (P10827 whole entry, looked up, the tested form may be a part): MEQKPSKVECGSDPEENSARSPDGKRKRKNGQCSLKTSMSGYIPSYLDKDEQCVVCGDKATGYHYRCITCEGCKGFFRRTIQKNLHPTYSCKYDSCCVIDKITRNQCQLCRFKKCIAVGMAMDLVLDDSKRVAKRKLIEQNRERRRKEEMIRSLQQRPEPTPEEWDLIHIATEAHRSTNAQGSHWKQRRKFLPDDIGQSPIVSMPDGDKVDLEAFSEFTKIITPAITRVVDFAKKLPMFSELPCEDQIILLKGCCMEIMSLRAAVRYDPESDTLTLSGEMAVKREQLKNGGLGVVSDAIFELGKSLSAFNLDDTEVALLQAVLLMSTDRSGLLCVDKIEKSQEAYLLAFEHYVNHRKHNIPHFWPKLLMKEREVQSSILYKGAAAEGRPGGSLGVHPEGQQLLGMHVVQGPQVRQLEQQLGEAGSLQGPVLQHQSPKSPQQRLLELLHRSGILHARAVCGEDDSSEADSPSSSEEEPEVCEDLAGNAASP
Chain of PGR (gene 5241) (P06401 whole entry, looked up): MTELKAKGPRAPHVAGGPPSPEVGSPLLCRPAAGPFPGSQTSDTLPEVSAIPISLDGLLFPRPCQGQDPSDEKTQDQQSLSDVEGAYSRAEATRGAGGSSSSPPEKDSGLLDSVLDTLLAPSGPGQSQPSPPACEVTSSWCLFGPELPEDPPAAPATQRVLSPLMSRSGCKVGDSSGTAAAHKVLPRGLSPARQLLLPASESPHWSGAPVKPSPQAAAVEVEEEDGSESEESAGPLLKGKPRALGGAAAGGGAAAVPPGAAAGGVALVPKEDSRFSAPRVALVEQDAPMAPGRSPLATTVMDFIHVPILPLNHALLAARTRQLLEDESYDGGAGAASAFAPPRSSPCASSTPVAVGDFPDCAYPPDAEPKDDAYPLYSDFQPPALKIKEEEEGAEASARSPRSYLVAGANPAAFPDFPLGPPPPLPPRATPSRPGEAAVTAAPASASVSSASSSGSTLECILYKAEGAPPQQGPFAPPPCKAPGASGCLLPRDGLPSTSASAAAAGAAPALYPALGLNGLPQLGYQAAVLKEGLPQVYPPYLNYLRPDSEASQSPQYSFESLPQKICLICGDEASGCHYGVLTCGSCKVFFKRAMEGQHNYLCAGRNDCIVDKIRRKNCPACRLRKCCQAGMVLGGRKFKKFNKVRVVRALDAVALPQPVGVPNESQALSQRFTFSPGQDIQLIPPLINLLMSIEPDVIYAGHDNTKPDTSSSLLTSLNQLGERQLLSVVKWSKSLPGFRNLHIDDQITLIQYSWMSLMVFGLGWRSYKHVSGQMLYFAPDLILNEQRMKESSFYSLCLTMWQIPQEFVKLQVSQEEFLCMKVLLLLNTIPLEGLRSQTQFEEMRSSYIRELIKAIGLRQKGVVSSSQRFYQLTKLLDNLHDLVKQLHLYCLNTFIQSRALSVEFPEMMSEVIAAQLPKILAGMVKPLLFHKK
T1 sequence (P63059 whole entry, looked up): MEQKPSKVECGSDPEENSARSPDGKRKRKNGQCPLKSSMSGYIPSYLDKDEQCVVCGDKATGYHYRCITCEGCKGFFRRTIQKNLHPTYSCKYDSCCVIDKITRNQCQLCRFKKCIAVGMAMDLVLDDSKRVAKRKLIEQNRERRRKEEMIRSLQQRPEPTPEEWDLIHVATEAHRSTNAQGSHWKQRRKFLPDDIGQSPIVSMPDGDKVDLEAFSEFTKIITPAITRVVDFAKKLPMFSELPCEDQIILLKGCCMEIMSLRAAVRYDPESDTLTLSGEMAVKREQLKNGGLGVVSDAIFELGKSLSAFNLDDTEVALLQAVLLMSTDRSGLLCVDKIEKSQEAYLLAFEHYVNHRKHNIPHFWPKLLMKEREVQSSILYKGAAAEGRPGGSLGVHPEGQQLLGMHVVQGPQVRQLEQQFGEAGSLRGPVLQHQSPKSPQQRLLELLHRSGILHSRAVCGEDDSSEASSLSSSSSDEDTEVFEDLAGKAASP
T1 sequence (P18113 whole entry, looked up): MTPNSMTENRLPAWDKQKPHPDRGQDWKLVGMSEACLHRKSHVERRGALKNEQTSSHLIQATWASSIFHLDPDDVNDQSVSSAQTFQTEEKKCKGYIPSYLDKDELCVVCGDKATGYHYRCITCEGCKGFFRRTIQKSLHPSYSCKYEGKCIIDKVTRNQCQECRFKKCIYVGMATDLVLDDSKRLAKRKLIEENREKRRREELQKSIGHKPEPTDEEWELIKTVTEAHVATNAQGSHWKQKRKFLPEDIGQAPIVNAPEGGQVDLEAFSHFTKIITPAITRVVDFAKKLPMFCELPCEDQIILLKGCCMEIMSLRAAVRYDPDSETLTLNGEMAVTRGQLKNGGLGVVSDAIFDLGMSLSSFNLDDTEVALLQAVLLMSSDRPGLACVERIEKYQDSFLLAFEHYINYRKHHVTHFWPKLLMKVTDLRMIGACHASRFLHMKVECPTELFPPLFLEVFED
Chain of Retinoic acid receptor RXR-alpha (Homo sapiens) (P19793 whole entry, looked up, the tested form may be a part): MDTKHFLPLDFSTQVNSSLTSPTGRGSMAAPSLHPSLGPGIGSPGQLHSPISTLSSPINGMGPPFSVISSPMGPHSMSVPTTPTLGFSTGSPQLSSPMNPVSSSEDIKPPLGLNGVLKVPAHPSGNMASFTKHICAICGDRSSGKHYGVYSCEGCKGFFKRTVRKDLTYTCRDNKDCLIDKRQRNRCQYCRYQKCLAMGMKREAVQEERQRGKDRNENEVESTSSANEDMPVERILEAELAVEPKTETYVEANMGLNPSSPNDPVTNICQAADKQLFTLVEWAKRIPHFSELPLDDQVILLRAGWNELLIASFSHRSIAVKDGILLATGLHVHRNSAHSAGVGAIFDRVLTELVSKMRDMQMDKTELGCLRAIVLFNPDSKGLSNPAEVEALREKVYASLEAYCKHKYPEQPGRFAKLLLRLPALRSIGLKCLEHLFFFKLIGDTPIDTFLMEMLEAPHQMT

CCCN(CCC)C(=O)SCC
inactive: [1] | THRA (gene 7067) [2] | THRB (gene 7068) [3] | [4]

CCNc1nc(N)nc(Cl)n1
inactive: [1] | THRA (gene 7067) [2] | THRB (gene 7068) [3] | [4] | [5]

COC(=O)c1ccc(I)cc1S(=O)(=O)NC(=O)Nc1nc(C)nc(OC)n1
inactive: [1] | THRA (gene 7067) [2] | THRB (gene 7068) [3] | [4] | [5]

CC(C)CCCCCCc1ccc(O)cc1
inactive: PGR (gene 5241) [6] | [7] | [8] | PGR (gene 5241) [9] | [10] | [11]

CC(C)(c1ccc(O)cc1)c1ccc(O)cc1
active: PGR (gene 5241) [6] 32.9 µM | PGR (gene 5241) [9] 33.3 µM
inactive: PGR (gene 5241) [12] | [7] | [8] | PGR (gene 5241) [13] | [10]

COC(=O)c1ccccc1C(=O)O
inactive: [14]

CC(=O)[C@H]1CC[C@H]2[C@@H]3CCC4=CC(=O)CC[C@]4(C)[C@H]3CC[C@]12C
inactive: [15] | THRA (gene 7067) [16] | THRB (gene 7068) [17] | [18] | THRB (gene 7068) [19]

O=C(c1ccc(O)cc1O)c1ccc(O)cc1O
inactive: PGR (gene 5241) [12] | [8] | PGR (gene 5241) [13] | [10] | [11]
active: PGR (gene 5241) [6] 58.1 µM | PGR (gene 5241) [9] 68.3 µM

C[C@]12CC[C@@H]3c4ccc(O)cc4C[C@@H](CCCCCCCCCS(=O)CCCC(F)(F)C(F)(F)F)[C@H]3[C@@H]1CC[C@@H]2O (some centres not stated)
active: PGR (gene 5241) [6] 4.06 µM | PGR (gene 5241) [9] 5.78 µM
inactive: PGR (gene 5241) [12] | PGR (gene 5241) [13] | [10] | [11] | [15] | [18] | THRB (gene 7068) [19] | [20]

C[C@]12C[C@H](O)[C@H]3[C@@H](CCC4=CC(=O)CC[C@@]43C)[C@@H]1CC[C@@H]2C(=O)CO
inactive: [7] | [8] | PGR (gene 5241) [9] | [11] | THRA (gene 7067) [16] | THRB (gene 7068) [17] | [18]
